{"source": "PubChem BioAssay"}
{"tested_on": "Wnt5a (protein binding on small-molecule microarray)", "assay": "small molecules binding Wnt5a protein – biophysical, small-molecule microarray, 635/667 nm fluorescence, primary screen (AID 1142);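 note: fluorescence read at 667 nm with signal to noise per printed feature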", "conditions": "635 nm fluorescence, higher = more signal"}
{"compound": "O=C1c2ccccc2[C@](Cc2ccccc2I)(C(=O)O)[C@H](c2ccc(CO)cc2)N1C1CCCCC1", "composite z-score": 0.818}
{"compound": "[N-]=[N+]=NCc1ccccc1C[C@]1(C(N)=O)N=C(c2ccc(OCCCO)cc2)O[C@H]1c1ccccc1CN=[N+]=[N-]", "composite z-score": 0.447}
{"compound": "CO[C@H]1COC(=O)[C@H](C)NC(=O)CC=C[C@@H](C)[C@H](NS(=O)(=O)c2ccc(C)cc2)COC(=O)[C@@H](OCc2ccccc2)C=C[C@@H]1C", "composite z-score": 0.0746}
{"compound": "COC(=O)c1c(CC[C@@H](CO)NC(=O)N[C@H](Cn2cc(-c3cncn3C)nn2)C(C)C)oc(C(C)=O)c1C(=O)OC", "composite z-score": 0.0781}
{"compound": "C=C(COC)/C(=C/C[C@@H](OC(C)=O)c1cccc(OCCO)c1)c1cc(C(=O)OC)ccc1OC", "composite z-score": 0.0467}
{"compound": "CC(C)[Si]1(C(C)C)O[C@@H](c2ccccc2)c2cc(C3CC3)nc(-c3ccc(Oc4ccccc4)cc3)c21", "composite z-score": -0.217}
